# Data from the supplement of paper PMC8728848.
# The full list was thinned out, with the strongest signals kept by preference.
# B1: Mannose Binding Protein (Lactobacillus plantarum) (protein)
# chain: AERSEAALTHVDKDNFLKYFSLNGSATYDAKTGIVTITPNQNNQVGNFSLTSKIDMNKSFTLTGQVNLGSNPNGADGIGFAFHSGNTTDVGNAGGNLGIGGLQDAIGFKLDTWFNSYQAPSSDKNGSEISSTNSNGFGWNGDSANAPYGTFVKTSNQEISTANGSKVQRWWAQDTGESQALSKADIDGNFHDFVVNYDGATRTLTVSYTQASGKVLTWKTTVASSYQAMAMVVSASTGAAKNLQQFKLTSFDFQEAATVNVKYVDTTGHQLAQG
# B2: Siglec-F (Mus musculus), Q920G3 (protein)
# chain: MRWAWLLPLLWAGCLATDGYSLSVTGSVTVQEGLCVFVACQVQYPNSKGPVFGYWFREGANIFSGSPVATNDPQRSVLKEAQGRFYLMGKENSHNCSLDIRDAQKIDTGTYFFRLDGSVKYSFQKSMLSVLVIALTEVPNIQVTSTLVSGNSTKLLCSVPWACEQGTPPIFSWMSSALTSLGHRTTLSSELNLTPRPQDNGTNLTCQVNLPGTGVTVERTQQLSVIYAPQKMTIRVSWGDDTGTKVLQSGASLQIQEGESLSLVCMADSNPPAVLSWERPTQKPFQLSTPAELQLPRAELEDQGKYICQAQNSQGAQTASVSLSIRSLLQLLGPSCSFEGQGLHCSCSSRAWPAPSLRWRLGEGVLEGNSSNGSFTVKSSSAGQWANSSLILSMEFSSNHRLSCEAWSDNRVQRATILLVSGPKVSQAGKSETSRGTVLGAIWGAGLMALLAVCLCLIFFTVKVLRKKSALKVAATKGNHLAKNPASTINSASITSSNIALGYPIQGHLNEPGSQTQKEQPPLATVPDTQKDEPELHYASLSFQGPMPPKPQNTEAMKSVYTEIKIHKC
# How the values were obtained:
# Assay in all cases: glycan array binding signal (z-score within array); higher = stronger binding
# Details in all cases: glycan notation: IUPAC condensed, linker removed
# [1] = target: Fuc(a1-2)Gal(b1-3)[Fuc(a1-4)]GlcNAc
# Outline: (§1)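 Negative Z-scores can be read as non-binding. The Z-score is calculated within each array and then averaged across arrays of one protein sequence at different concentrations or buffers and across linkers. Arrays, 3228 in all, were curated from the Consortium for Functional Glycomics database and kept only where the protein sequence was available.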
# Fuc(a1-2)Gal(b1-4)GlcNAc = target: Fuc(a1-2)Gal(b1-4)GlcNAc
# Outline: as §1
# [2] = target: Fuc(a1-2)Gal(b1-4)GlcNAc(b1-2)Man(a1-6)[Gal(b1-4)GlcNAc(b1-2)Man(a1-3)]Man(b1-4)GlcNAc(b1-4)GlcNAc
# Outline: as §1
# [3] = target: Fuc(a1-2)Gal(b1-4)GlcNAc(b1-3)Gal(b1-4)GlcNAc
# Outline: as §1
# [4] = target: Fuc(a1-2)[Gal(a1-3)]Gal(b1-3)GlcNAc
# Outline: as §1
# Fuc(a1-3)GlcNAc = target: Fuc(a1-3)GlcNAc
# Outline: as §1
# [5] = target: Fuc(a1-3)[Gal(b1-4)]GlcNAc(b1-4)Gal(b1-4)[Fuc(a1-3)]GlcNAc(b1-4)Gal(b1-4)[Fuc(a1-3)]GlcNAc
# Outline: as §1
# Gal(a1-3)Gal(b1-4)Glc = target: Gal(a1-3)Gal(b1-4)Glc
# Outline: as §1
# [6] = target: Gal(a1-3)[Gal(a1-4)]Gal(b1-4)GlcNAc
# Outline: as §1
# Gal(b1-4)Glc = target: Gal(b1-4)Glc
# Outline: as §1
# [7] = target: Gal(b1-4)GlcNAc(b1-6)Gal(b1-4)GlcNAc
# Outline: as §1
# Gal6S(b1-4)Glc = target: Gal6S(b1-4)Glc
# Outline: as §1
# [8] = target: GalNAc(b1-3)Gal(a1-4)Gal(b1-4)GlcNAc
# Outline: as §1
# GalNAc(b1-3)GalNAc = target: GalNAc(b1-3)GalNAc
# Outline: as §1
# [9] = target: GlcNAc(a1-6)Gal(b1-4)GlcNAc
# Outline: as §1
# Man(a1-2)Man(a1-3)Man = target: Man(a1-2)Man(a1-3)Man
# Outline: as §1
# [10] = target: Man(a1-2)Man(a1-3)[Man(a1-6)]Man(a1-6)[Man(a1-2)Man(a1-3)]Man(b1-4)GlcNAc(b1-4)GlcNAc
# Outline: as §1
# [11] = target: Man(a1-3)[Man(a1-6)]Man(a1-6)[Man(a1-3)]Man
# Outline: as §1
# [12] = target: Neu5Ac(a2-3)Gal(b1-3)GlcNAc(b1-3)Gal(b1-3)GlcNAc
# Outline: as §1
# [13] = target: Neu5Ac(a2-3)Gal(b1-3)GlcNAc6S
# Outline: as §1
# [14] = target: Neu5Ac(a2-6)Gal(b1-4)GlcNAc(b1-2)Man(a1-3)[GlcNAc(b1-2)Man(a1-6)]Man(b1-4)GlcNAc(b1-4)GlcNAc
# Outline: as §1
# [15] = target: Neu5Ac(a2-6)Gal(b1-4)GlcNAc(b1-2)Man(a1-3)[Neu5Ac(a2-6)Gal(b1-4)GlcNAc(b1-2)Man(a1-6)]Man(b1-4)GlcNAc(b1-4)GlcNAc
# Outline: as §1
# [16] = target: Neu5Gc(a2-3)Gal(b1-3)GlcNAc
# Outline: as §1
# [17] = target: Neu5Gc(b2-6)Gal(b1-4)GlcNAc
# Outline: as §1
# [18] = target: Fuc(a1-2)Gal(b1-3)[Fuc(a1-4)]GlcNAc(b1-2)Man(a1-3)[Fuc(a1-2)Gal(b1-3)[Fuc(a1-4)]GlcNAc(b1-2)Man(a1-6)]Man(b1-4)GlcNAc(b1-4)GlcNAc
# Outline: as §1
# [19] = target: Fuc(a1-2)Gal(b1-3)[Fuc(a1-4)]GlcNAc(b1-3)[Fuc(a1-3)[Gal(b1-4)]GlcNAc(b1-6)]Gal(b1-4)Glc
# Outline: as §1
# Fuc(a1-2)Gal6S(b1-4)Glc = target: Fuc(a1-2)Gal6S(b1-4)Glc
# Outline: as §1
# [20] = target: Fuc(a1-2)[GalNAc(a1-3)]Gal(b1-3)GalNAc(a1-3)[Fuc(a1-2)]Gal(b1-4)GlcNAc
# Outline: as §1
# [21] = target: Fuc(a1-2)[GalNAc(a1-3)]Gal(b1-3)GlcNAc(b1-3)GalNAc
# Outline: as §1
# [22] = target: Fuc(a1-2)[GalNAc(a1-3)]Gal(b1-3)GlcNAc(b1-6)GalNAc
# Outline: as §1
# [23] = target: Fuc(a1-2)[GalNAc(a1-3)]Gal(b1-4)GlcNAc(b1-2)Man(a1-3)[Fuc(a1-2)[GalNAc(a1-3)]Gal(b1-4)GlcNAc(b1-2)Man(a1-6)]Man(b1-4)GlcNAc(b1-4)GlcNAc
# Outline: as §1
# [24] = target: Fuc(a1-3)[Gal(b1-4)]GlcNAc
# Outline: as §1
# [25] = target: Fuc(a1-3)[Gal(b1-4)]GlcNAc(b1-3)Gal(b1-4)[Fuc(a1-3)]GlcNAc(b1-3)Gal(b1-4)[Fuc(a1-3)]GlcNAc
# Outline: as §1
# [26] = target: Fuc(a1-3)[Gal3S(b1-4)]Glc
# Outline: as §1
# [27] = target: Gal(a1-3)Gal(b1-4)GlcNAc(b1-6)GalNAc
# Outline: as §1
# [28] = target: Gal(a1-3)Gal(b1-4)[Fuc(a1-3)]GlcNAc
# Outline: as §1
# [29] = target: Gal(a1-4)Gal(b1-3)GlcNAc(b1-2)Man(a1-3)[Gal(a1-4)Gal(b1-3)GlcNAc(b1-2)Man(a1-6)]Man(b1-4)GlcNAc(b1-4)GlcNAc
# Outline: as §1
# [30] = target: Gal(b1-3)GalNAc(b1-4)[Neu5Ac(a2-3)]Gal(b1-4)Glc
# Outline: as §1
# [31] = target: Gal(b1-3)[Neu5Ac(a2-6)]GlcNAc(b1-6)Gal(b1-4)Glc
# Outline: as §1
# [32] = target: Gal(b1-4)GlcNAc(b1-2)Man(a1-3)[Gal(b1-4)GlcNAc(b1-2)Man(a1-6)][Gal(b1-4)GlcNAc(b1-4)]Man(b1-4)GlcNAc(b1-4)[Fuc(a1-6)]GlcNAc
# Outline: as §1
# [33] = target: Gal(b1-4)GlcNAc(b1-2)Man(a1-3)[Man(a1-6)]Man(b1-4)GlcNAc(b1-4)GlcNAc
# Outline: as §1
# [34] = target: Gal(b1-4)GlcNAc(b1-2)Man(a1-6)[GlcNAc(b1-2)Man(a1-3)]Man(b1-4)GlcNAc(b1-4)GlcNAc
# Outline: as §1
# [35] = target: Gal(b1-4)GlcNAc(b1-2)[Gal(b1-4)GlcNAc(b1-4)]Man(a1-3)[Gal(b1-4)GlcNAc(b1-2)[Gal(b1-4)GlcNAc(b1-6)]Man(a1-6)]Man(b1-4)GlcNAc(b1-4)GlcNAc
# Outline: as §1
# [36] = target: Gal(b1-4)GlcNAc(b1-3)Gal(b1-4)GlcNAc
# Outline: as §1
# Gal(b1-4)GlcNAc6P = target: Gal(b1-4)GlcNAc6P
# Outline: as §1
# Gal3S(b1-3)GlcNAc = target: Gal3S(b1-3)GlcNAc
# Outline: as §1
# [37] = target: Gal3S(b1-4)[Fuc(a1-3)]Glc6S
# Outline: as §1
# Gal3S6S(b1-4)GlcNAc6S = target: Gal3S6S(b1-4)GlcNAc6S
# Outline: as §1
# [38] = target: GalNAc(a1-3)Fuc(a1-2)Gal(b1-4)GlcNAc(b1-3)[GalNAc(a1-3)Fuc(a1-2)Gal(b1-4)GlcNAc(b1-6)]GalNAc
# Outline: as §1
# GalNAc(b1-3)GlcNAc = target: GalNAc(b1-3)GlcNAc
# Outline: as §1
# GalNAc(b1-4)Gal(b1-4)Glc = target: GalNAc(b1-4)Gal(b1-4)Glc
# Outline: as §1
binder,measurement,setting,value
B1,glycan array binding signal (z-score),[1],-0.167
same,glycan array binding signal (z-score),Fuc(a1-2)Gal(b1-4)GlcNAc,-0.102
same,glycan array binding signal (z-score),[2],-0.749
same,glycan array binding signal (z-score),[3],-0.358
same,glycan array binding signal (z-score),[4],-0.696
same,glycan array binding signal (z-score),Fuc(a1-3)GlcNAc,-0.141
same,glycan array binding signal (z-score),[5],-0.071
same,glycan array binding signal (z-score),Gal(a1-3)Gal(b1-4)Glc,13.6
same,glycan array binding signal (z-score),[6],-0.551
same,glycan array binding signal (z-score),Gal(b1-4)Glc,-0.319
same,glycan array binding signal (z-score),[7],-0.654
same,glycan array binding signal (z-score),Gal6S(b1-4)Glc,0.521
same,glycan array binding signal (z-score),[8],4.17
same,glycan array binding signal (z-score),GalNAc(b1-3)GalNAc,2.15
same,glycan array binding signal (z-score),[9],-0.056
same,glycan array binding signal (z-score),Man(a1-2)Man(a1-3)Man,3.36
same,glycan array binding signal (z-score),[10],0.227
same,glycan array binding signal (z-score),[11],1.77
same,glycan array binding signal (z-score),[12],-0.526
same,glycan array binding signal (z-score),[13],-0.327
same,glycan array binding signal (z-score),[14],-0.444
same,glycan array binding signal (z-score),[15],-0.324
same,glycan array binding signal (z-score),[16],-0.785
same,glycan array binding signal (z-score),[17],1.04
B2,glycan array binding signal (z-score),[1],-0.132
same,glycan array binding signal (z-score),[18],-0.079
same,glycan array binding signal (z-score),[19],-0.122
same,glycan array binding signal (z-score),Fuc(a1-2)Gal6S(b1-4)Glc,-0.123
same,glycan array binding signal (z-score),[4],-0.115
same,glycan array binding signal (z-score),[20],-0.104
same,glycan array binding signal (z-score),[21],-0.094
same,glycan array binding signal (z-score),[22],-0.114
same,glycan array binding signal (z-score),[23],-0.049
same,glycan array binding signal (z-score),[24],-0.117
same,glycan array binding signal (z-score),[25],-0.115
same,glycan array binding signal (z-score),[5],-0.121
same,glycan array binding signal (z-score),[26],-0.146
same,glycan array binding signal (z-score),[27],-0.146
same,glycan array binding signal (z-score),[28],-0.123
same,glycan array binding signal (z-score),[29],0.083
same,glycan array binding signal (z-score),[30],-0.109
same,glycan array binding signal (z-score),[31],-0.091
same,glycan array binding signal (z-score),[32],-0.095
same,glycan array binding signal (z-score),[33],0.022
same,glycan array binding signal (z-score),[34],-0.13
same,glycan array binding signal (z-score),[35],-0.127
same,glycan array binding signal (z-score),[36],-0.096
same,glycan array binding signal (z-score),Gal(b1-4)GlcNAc6P,-0.111
same,glycan array binding signal (z-score),Gal3S(b1-3)GlcNAc,-0.108
same,glycan array binding signal (z-score),[37],0.156
same,glycan array binding signal (z-score),Gal3S6S(b1-4)GlcNAc6S,-0.104
same,glycan array binding signal (z-score),[38],-0.088
same,glycan array binding signal (z-score),GalNAc(b1-3)GlcNAc,-0.154
same,glycan array binding signal (z-score),GalNAc(b1-4)Gal(b1-4)Glc,-0.099
